Measured values: the supplement of paper PMC10849652
The full data set covers some 8,800 targets. This sample favours those with a hit. About 0.5% of all pairs of compound and target were hits.

Tests used:
Experiment in all cases: log2 fold change, soluble protein after heating vs DMSO (PISA); higher = thermal stabilisation; K562 lysate, 10 uM; active = over 0.2 and 3.5 SD of the protein, either way, in both replicates (recomputed)
[1] = compound: C1=CC=C(C=C1)[C@H](COC2=CC3=C(C=C2)NC(=O)N3)NC(=O)C4=CC=CN(C4=O)CC5=CC(=C(C=C5)F)F
Summary of the method: (§1)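 Quantification was by TMTpro 16plex LC-MS/MS with equalised channel sums, applied to the supernatant after 21,000xg for 90 min. Samples were crude K562 extract at 1 mg/mL protein in PBS pH 7.4 with 1 mM MgCl2, treated with 10 μM compound for 30 min, heated for 3 min across 48°C-58°C, pooled and brought to 0.5% NP-40 at 4°C. Values are log-two fold changes in thermal stability relative to solvent controls, from duplicates.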

[2] = compound: CC1=C(SC2=C1C(=N[C@H](C3=NN=C(N32)C)CC(=O)N)C4=CC=C(C=C4)Cl)C
Summary of the method: as §1

[3] = compound: CC1=C2C(=CC=C1)N=C(N(C2=O)C3=CC=CC=C3C)CN4C=NC5=C(N=CN=C54)N
Summary of the method: as §1

[4] = compound: Cc1sc2c(c1C)C(c1ccc(Cl)cc1)=N[C@@H](CC(=O)OC(C)(C)C)c1nnc(C)n1-2
Summary of the method: as §1

[5] = compound: c1ccc([C@@H]2C[C@H]2NC2CCNCC2)cc1
Summary of the method: as §1

Measured: log2 fold change

TPP2 (UniProt P29144)
UniProt P29144, sequence (P29144 whole entry, looked up): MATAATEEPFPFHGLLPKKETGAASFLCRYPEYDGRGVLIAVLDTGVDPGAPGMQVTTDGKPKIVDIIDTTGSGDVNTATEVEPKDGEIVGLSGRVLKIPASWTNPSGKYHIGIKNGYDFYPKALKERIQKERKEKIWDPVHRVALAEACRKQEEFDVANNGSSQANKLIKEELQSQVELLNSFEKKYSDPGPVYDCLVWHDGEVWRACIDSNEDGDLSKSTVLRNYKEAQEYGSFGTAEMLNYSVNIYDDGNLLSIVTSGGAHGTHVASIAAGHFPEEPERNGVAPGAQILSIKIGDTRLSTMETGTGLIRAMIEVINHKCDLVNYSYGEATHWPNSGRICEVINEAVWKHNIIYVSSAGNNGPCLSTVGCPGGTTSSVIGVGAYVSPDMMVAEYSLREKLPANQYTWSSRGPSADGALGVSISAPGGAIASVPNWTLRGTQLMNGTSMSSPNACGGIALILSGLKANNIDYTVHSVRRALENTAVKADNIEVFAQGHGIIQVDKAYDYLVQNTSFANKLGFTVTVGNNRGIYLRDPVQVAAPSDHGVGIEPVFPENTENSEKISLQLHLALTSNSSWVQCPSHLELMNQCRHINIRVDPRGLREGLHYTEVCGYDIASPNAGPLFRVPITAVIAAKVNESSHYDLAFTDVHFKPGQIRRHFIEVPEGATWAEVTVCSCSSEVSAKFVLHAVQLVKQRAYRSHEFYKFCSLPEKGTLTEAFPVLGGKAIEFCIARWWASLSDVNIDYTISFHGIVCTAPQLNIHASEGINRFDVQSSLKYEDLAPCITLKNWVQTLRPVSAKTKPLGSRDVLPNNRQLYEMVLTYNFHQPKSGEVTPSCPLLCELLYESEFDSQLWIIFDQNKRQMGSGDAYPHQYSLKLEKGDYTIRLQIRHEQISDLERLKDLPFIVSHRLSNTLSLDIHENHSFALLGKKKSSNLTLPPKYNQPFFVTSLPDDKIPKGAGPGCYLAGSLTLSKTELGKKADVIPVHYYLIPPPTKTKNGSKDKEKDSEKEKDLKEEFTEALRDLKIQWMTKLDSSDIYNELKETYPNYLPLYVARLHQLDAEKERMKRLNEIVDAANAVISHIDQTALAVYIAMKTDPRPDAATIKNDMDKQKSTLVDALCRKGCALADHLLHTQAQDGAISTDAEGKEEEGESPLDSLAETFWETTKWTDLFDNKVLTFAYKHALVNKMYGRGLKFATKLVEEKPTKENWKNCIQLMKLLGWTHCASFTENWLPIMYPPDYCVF
inactive: [1] 0.006 | [2] 0.008 | [3] -0.002 | [4] 0.039 | [5] 0.025

TRMT10A (UniProt Q8TBZ6)
UniProt Q8TBZ6, sequence (Q8TBZ6 whole entry, looked up): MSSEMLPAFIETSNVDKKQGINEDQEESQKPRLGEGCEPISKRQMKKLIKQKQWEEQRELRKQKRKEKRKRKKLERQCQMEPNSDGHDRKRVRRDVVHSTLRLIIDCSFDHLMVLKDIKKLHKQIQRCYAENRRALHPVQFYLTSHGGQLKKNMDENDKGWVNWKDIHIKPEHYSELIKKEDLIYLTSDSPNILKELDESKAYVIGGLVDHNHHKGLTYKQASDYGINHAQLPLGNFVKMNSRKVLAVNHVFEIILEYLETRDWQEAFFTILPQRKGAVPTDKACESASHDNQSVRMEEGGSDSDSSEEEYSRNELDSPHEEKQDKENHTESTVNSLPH
inactive: [1] -0.046 | [2] 0.099 | [3] -0.025 | [4] 0.016 | [5] -0.029

TOE1 (UniProt Q96GM8)
inactive: [1] 0.063 | [2] -0.01 | [3] 0.03 | [4] 0.032 | [5] 0.01

TPX2 (UniProt Q9ULW0)
inactive: [1] 0.04 | [2] -0.006 | [3] 0.008 | [4] -0.003 | [5] 0

TYMS (UniProt P04818)
UniProt P04818, sequence (P04818 whole entry, looked up): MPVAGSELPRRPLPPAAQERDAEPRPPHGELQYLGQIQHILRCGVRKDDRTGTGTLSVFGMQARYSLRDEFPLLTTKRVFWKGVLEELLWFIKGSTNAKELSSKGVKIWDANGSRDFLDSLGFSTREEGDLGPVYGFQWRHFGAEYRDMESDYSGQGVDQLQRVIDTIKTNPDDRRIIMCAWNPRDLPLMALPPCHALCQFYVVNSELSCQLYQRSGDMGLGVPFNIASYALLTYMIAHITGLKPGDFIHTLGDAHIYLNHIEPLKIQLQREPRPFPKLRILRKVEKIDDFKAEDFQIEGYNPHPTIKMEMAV
inactive: [1] -0.005 | [2] 0.02 | [3] -0.005 | [4] 0.012 | [5] 0.014

TMPO (UniProt P42167)
UniProt P42167, sequence (P42167 whole entry, looked up): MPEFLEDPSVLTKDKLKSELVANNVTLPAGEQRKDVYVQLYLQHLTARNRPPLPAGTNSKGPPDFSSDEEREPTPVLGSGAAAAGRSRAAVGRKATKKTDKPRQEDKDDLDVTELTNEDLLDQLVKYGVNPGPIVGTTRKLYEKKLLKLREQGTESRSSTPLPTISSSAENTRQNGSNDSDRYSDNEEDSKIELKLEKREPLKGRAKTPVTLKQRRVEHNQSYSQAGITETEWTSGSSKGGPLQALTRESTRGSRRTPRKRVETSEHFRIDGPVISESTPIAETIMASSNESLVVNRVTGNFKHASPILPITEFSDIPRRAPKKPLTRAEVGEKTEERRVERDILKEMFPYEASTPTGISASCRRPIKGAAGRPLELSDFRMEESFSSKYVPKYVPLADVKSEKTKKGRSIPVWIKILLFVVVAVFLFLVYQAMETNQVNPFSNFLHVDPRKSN
inactive: [1] -0.017 | [2] 0.044 | [3] -0.042 | [4] 0.042 | [5] -0.023

TTC38 (UniProt Q5R3I4)
UniProt Q5R3I4, sequence (Q5R3I4 whole entry, looked up): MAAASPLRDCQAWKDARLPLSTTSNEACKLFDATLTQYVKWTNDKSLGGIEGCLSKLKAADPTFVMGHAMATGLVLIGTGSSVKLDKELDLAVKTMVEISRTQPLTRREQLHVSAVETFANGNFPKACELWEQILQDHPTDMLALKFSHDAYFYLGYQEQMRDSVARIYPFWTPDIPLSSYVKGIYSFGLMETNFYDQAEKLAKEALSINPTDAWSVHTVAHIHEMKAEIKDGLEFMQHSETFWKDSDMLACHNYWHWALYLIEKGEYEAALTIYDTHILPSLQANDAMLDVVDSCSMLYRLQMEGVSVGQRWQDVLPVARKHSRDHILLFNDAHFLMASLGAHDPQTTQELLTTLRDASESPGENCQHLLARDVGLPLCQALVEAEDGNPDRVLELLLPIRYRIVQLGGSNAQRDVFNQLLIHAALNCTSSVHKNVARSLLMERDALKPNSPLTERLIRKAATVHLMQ
inactive: [1] -0.001 | [2] 0 | [3] 0.05 | [4] 0.003 | [5] 0.126

TUT4 (UniProt Q5TAX3)
UniProt Q5TAX3, sequence (Q5TAX3 whole entry, looked up): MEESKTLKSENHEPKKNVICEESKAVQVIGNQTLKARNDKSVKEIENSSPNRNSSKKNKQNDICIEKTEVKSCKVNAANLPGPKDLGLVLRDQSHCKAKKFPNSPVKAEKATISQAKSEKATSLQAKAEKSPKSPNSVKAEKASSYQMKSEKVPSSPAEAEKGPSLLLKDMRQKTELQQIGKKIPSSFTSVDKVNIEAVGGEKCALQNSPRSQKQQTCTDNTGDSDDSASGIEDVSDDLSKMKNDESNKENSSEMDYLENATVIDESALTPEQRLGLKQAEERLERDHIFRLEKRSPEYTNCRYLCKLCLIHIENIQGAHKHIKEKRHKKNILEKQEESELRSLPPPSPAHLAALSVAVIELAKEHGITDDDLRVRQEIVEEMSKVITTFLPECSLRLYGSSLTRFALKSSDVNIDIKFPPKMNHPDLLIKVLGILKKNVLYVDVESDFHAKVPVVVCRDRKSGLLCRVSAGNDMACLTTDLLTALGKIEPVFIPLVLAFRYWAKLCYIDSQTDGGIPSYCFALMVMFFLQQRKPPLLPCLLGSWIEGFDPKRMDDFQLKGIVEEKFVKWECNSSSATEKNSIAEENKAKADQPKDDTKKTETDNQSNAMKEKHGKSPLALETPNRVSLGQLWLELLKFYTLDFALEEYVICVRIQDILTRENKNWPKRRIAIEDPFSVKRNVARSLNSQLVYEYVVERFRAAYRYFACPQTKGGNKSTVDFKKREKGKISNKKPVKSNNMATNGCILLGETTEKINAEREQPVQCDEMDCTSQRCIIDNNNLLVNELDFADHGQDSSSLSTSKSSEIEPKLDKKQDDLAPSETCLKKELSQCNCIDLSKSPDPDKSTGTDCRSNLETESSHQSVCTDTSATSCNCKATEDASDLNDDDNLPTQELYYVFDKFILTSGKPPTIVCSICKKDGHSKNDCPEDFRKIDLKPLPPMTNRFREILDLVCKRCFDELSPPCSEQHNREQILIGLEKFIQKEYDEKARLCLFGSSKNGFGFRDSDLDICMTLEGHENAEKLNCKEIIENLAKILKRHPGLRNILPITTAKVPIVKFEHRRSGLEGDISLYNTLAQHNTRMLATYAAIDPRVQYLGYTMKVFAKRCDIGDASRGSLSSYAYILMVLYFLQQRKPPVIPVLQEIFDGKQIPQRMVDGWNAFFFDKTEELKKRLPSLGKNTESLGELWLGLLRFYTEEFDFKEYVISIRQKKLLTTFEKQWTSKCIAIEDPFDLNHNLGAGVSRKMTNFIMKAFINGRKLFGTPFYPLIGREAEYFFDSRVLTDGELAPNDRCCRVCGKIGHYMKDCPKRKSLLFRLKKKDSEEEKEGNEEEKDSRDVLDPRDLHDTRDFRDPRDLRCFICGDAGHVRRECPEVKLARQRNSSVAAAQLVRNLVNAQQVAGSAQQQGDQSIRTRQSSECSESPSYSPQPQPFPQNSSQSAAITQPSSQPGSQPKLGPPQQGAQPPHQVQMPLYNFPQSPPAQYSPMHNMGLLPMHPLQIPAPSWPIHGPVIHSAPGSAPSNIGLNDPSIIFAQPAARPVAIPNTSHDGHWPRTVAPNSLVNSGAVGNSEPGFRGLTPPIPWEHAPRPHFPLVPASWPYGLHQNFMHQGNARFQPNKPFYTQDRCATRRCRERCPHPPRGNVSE
inactive: [1] -0.032 | [2] -0.024 | [3] 0.035 | [4] 0.009 | [5] -0.021

UGDH (UniProt O60701)
UniProt O60701, sequence (O60701 whole entry, looked up): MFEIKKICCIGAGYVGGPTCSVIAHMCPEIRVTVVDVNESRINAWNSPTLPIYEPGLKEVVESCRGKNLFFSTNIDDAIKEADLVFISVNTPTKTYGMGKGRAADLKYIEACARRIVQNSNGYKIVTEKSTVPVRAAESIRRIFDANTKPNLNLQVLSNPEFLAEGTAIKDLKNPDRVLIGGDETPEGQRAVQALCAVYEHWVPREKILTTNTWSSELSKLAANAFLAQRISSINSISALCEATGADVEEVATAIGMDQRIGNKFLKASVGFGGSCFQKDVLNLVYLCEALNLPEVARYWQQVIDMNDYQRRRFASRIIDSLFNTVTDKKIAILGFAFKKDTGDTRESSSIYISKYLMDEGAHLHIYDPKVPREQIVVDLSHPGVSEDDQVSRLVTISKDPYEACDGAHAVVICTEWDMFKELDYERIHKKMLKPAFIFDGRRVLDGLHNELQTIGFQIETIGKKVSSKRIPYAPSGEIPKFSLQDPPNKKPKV
inactive: [1] 0.003 | [2] 0.001 | [3] -0.004 | [4] -0.056 | [5] 0.026
